Shown are actives, neighbours in structure and some others; about 12% of the full set was active somewhere.
HP1b binding inh: HP1-beta chromodomain-methylated histone interaction inhibition | AlphaScreen HP1-beta / biotin-H3K9me3 peptide binding | 390,000 tested, 0.56% active | P83916 | Potency, µM (top dose mostly 114 µM), without a hit: top-dose activity change, negative = inhibition, most hits filed as inhibitors; also: nearly all actives have a fitted effect of over 70% in size
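AlphaScreen: HP1-beta (50 nM) preformed 30 min with biotin-H3(1-18)K9me3 peptide (50 nM) in PBS pH 7.4, 0.01% Tween-20. Compound added for 30 min at RT, then streptavidin donor/nickel chelate acceptor beads (10 ug/mL) for 30 min.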
Sfp inh: Sfp phosphopantetheinyl transferase inhibition. 310,000 tested, 3.5% active. AID 1490. Potency, µM, inactives show largest response in the series, negative = inhibition, hits mostly inhibitors. Biochemical Sfp PPTase activity, qHTS;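 also: the enzyme is Sfp with the accession as filed and its product quenches rhodamine fluorescence; 0% = enzyme reaction without inhibitor and -100% = no enzyme wells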
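With Hepes-Na pH 7.6 buffer containing 10 mM MgCl2, Sfp (15 nM) modified BHQ-2-YbbR (12.5 uM) using rhodamine-CoA (5 uM). Two reads 30 minutes apart at 525/598 nm yielded each well's rate.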
JMJD2A Tudor: blocks the human JMJD2A Tudor domain; AlphaScreen JMJD2A-Tudor / H3K4me3 peptide binding; 390,000 tested, 4.4% active; O75164; Potency, µM (series often up to 114 µM), for the others: top-dose activity change, negative = inhibition, hits mostly inhibitors; also: % is scaled to controls: 0 for no effect and ±100 for the full control effect; nearly all actives have a fitted effect of over 50% in size
Target sequence (O75164 whole entry, looked up, the tested form may be a part): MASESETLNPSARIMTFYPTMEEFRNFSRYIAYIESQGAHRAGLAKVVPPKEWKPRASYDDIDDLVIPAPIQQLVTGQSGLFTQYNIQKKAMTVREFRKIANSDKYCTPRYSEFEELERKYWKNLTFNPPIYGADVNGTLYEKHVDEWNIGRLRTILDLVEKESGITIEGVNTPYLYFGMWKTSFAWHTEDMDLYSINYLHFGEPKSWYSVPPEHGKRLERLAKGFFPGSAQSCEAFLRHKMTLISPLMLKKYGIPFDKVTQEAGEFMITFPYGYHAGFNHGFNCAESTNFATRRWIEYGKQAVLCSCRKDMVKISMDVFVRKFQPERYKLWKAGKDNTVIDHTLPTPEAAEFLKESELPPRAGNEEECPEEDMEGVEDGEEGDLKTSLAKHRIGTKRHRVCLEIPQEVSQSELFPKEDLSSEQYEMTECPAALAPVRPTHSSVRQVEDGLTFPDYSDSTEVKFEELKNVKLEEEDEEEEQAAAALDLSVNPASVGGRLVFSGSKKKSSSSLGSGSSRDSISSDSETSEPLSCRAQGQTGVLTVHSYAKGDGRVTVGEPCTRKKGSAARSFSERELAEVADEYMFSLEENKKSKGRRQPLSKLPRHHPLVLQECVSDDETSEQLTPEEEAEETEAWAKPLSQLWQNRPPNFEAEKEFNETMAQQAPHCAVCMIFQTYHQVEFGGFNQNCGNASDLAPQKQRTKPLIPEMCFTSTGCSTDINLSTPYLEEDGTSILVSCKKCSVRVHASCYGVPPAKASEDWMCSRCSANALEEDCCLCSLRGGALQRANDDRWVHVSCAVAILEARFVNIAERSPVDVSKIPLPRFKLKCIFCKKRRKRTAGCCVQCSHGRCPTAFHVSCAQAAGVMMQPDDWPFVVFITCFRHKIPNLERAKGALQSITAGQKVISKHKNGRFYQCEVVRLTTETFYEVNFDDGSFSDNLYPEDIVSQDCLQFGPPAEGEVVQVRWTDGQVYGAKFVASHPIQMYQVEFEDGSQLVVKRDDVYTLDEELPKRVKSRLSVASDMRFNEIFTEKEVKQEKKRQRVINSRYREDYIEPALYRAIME
L3MBTL1 inh: L3MBTL1 (human) inhibition | AlphaScreen L3MBTL1–H3K9me1 peptide binding | Potency, µM (highest dose often 57.1 µM), without a hit: top-dose activity, negative = inhibition, usual class: inhibitors | 230,000 tested, 0.66% active | AID 485360; also: % is scaled to controls: 0 for no effect and ±100 for the full control effect; nearly all actives have a fitted effect of over 60% in size
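Displacement of a biotinylated histone H3(1-15) peptide monomethylated at Lys9 (75 nM) from L3MBTL1 (50 nM) was measured by AlphaScreen after a 30 min room-temperature compound incubation; cefsulodin titration served as intraplate control.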
G9a inh: G9a (human) methyltransferase inhibition. Q96KQ7. G9a H3K9 monomethylation, AlphaScreen, 2 h. Potency, µM (series often up to 102 µM), without a hit: at the top dose activity, negative = inhibition, usual class: inhibitors. 350,000 tested, 8.8% active. AID 504332; also: % is scaled to controls: 0 for no effect and ±100 for the full control effect; nearly all actives have a fitted effect of over 75% in size
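Step 1: enzyme (final 20 nM) with compound, 15 min RT. Step 2: substrate peptide 500 nM and SAM 20 uM, 2 h RT. Step 3: anti-H3K9me1 antibody and AlphaScreen beads, 10 min, then plate read.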
BAZ2B inh: blocks human BAZ2B | Q9UIF8 | AlphaScreen BAZ2B-H3K14Ac peptide displacement | Potency, µM (series often up to 114 µM), without a hit: top-dose activity change, negative = inhibition, usual class: inhibitors | 360,000 tested, 4.4% active; also: % is scaled to controls: 0 for no effect and ±100 for the full control effect; nearly all actives have a fitted effect of over 60% in size
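Complex of BAZ2B and biotin-H3K14Ac (50 nM apiece) forms over 30 min at RT, then faces library compounds up to 110 uM for another 30 min; AlphaScreen beads added, 20 min dark incubation, luminescence read.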
* = called active by the depositor; ? = inconclusive; nt = no result shown; [ ] = another dose, or the depositor's remark. Calls follow the shape of the dose curve; as a rule, active = well fitted curve in the direction sought with a large enough effect; inconclusive = small, poorly fitted or top-dose-only effect, or another doubt; inactive = no such curve, though single readings can be large; an effect the other way counts as inactive or inconclusive. Potency is read from the fitted curve at half-maximal effect.

SMILES	HP1b binding inh	Sfp inh	JMJD2A Tudor	L3MBTL1 inh	G9a inh	BAZ2B inh
Nn1c(-c2ccccc2)nc2cc(Cl)ccc2c1=O	46%	12%	-23%	-9%	45µM*	4%
Cc1cc(C)c2nc3s/c(=C/c4ccc5c(c4)n(C)c(=O)n5C)c(=O)n3c2c1	nt	20µM*	nt	-1%	?	?
COc1ccc(C(NCC(=O)Nc2c(C)cccc2C)c2ccccc2)cc1 (stereo unspecified)	28µM*	?	20µM*	nt	?	32µM*
Cc1nc2ccccc2c2oc(C(=O)N3CCN(C4CCCCC4)CC3)cc12	31%	-1%	-11%	3%	15%	12%
CCC(=O)N1CCc2cc(CNS(=O)(=O)c3cc(Cl)ccc3OC)ccc21	18%[57 µM]	nt	-16%	nt	12%[59 µM]	0%
O=C(O)CCC(=O)Nc1ccc(F)cc1	21%	19%	-31%	nt	-6%[59 µM]	10%
CNc1oc(-c2ccc(C)cc2)nc1P(=O)(c1ccccc1)c1ccccc1	-31%	56µM*	?	-11%	1%[12.7 µM]	?
CC(=O)Nc1ccc(SCc2ncc(-c3ccccc3)o2)cc1	9%	-9%	-21%	nt	50µM*	-19%
COCCn1nnnc1C(c1ccc(OC)cc1OC)N1CCN(c2ccccc2F)CC1 (stereo unspecified)	21%	10%	-18%	1%	56µM*	?
COc1ccccc1CN1CCN(C(=O)c2ccncc2)CC1	?	?	7.9µM*	nt	?	25µM*
N=c1c(S(=O)(=O)c2ccc(Cl)cc2)cc2c(=O)n3ccccc3nc2n1CCc1ccccc1	nt	25µM*	nt	nt	41%	-1%
Fc1ccccc1N1CCN(C2CCCN(Cc3ccccc3C(F)(F)F)C2)CC1 (stereo unspecified)	16%	7%	-18%	-4%	nt	-12%
CCC(C)[C@H]1CNCCN1CC1(c2ccccc2)CC1 (stereo partly specified)	38%	nt	-22%	7%	13%[2.33 µM]	10%
CCN(CC)S(=O)(=O)c1cccc(-c2nnc(SCc3nnc(-c4cccs4)o3)n2N)c1	23%	-10%	3%	10%	50µM*	9%
CC(=O)C1C(=O)c2c(cccc2[N+](=O)[O-])C1=Nc1ccc(S(N)(=O)=O)cc1 (stereo unspecified)	7%	?	?	-16%	40µM*	?
CCCCN1CCC[C@@H]1CNC(=O)c1cc(C#N)c2ccccc2c1OC	nt	-30%	nt	nt	nt	nt
Cc1oc(C(C)(C)C)cc1C(=O)N1CCCC1C(=O)O (stereo unspecified)	7%	25%	100µM*	24%	-5%[59 µM]	-3%
O=C(CSc1ncccn1)NNC(=O)c1ccccc1	15%	nt	-13%	nt	nt	nt
NCCCCC(=O)O	18%	-15%	-9%	5%	-18%[59 µM]	5%
COc1ccc(OC)c(-c2csc(NC(=O)CN3C(=O)C4CCCCC4C3=O)n2)c1 (stereo unspecified)	?	nt	?	0%	50µM*	?
Cc1ccc2c(c1)C(c1ccccc1)C(=O)O2 (stereo unspecified)	-10%	50µM*	?	nt	-47%	-16%
Cc1ccc2c(c1)/C(=N/N1C(=O)c3ccccc3C1=O)C(=O)N2	13%	2%	-4%	8%	-12%[59 µM]	0%

High-throughput results: PubChem, National Center for Advancing Translational Sciences (NCATS)
